# PI5P4Ka inh: PI5P4K alpha (human) kinase inhibition; PI5P4Kalpha enzyme, ADP-Glo luminescence, 60 min; active compounds read low; hit rate 1.2% among 330,000; max response, %; P48426; active = max response of -50% or lower; inconclusive = between -30% and -50%; inactive = -30% or higher; note: value at the top dose of about 77 µM; % is set by controls: 0 for no effect and ±100 for the full control effect
#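 Luminescence from ADP-Glo served as readout of PI5P4Kalpha activity in a qHTS format. Reaction: enzyme, substrate, compound, ATP at 5 microM final, 60 min at RT.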
# PLK1 PBD block: blocks phosphopeptide binding to human PLK1 polo-box domain; Plk1 PBD binding of FITC phosphopeptide, fluorescence polarization; P53350; hit rate 2.8% among 360,000; AID 720504; Potency, µM, without a hit: max response, negative = inhibition, hits mostly inhibitors; note: potency is the fitted concentration of half-maximal effect; series mostly up to about 57 µM; % is set by controls: 0 for no effect and ±100 for the full control effect; nearly all actives have a fitted effect of over 65% in size
# G9a inh: blocks human histone lysine methyltransferase G9a | Q96KQ7 | G9a H3K9 monomethylation, AlphaScreen, 2 h | Potency, µM (titrated, usually from 102 µM), for the others: at the top dose activity, negative = inhibition, usual class: inhibitors | hit rate 8.8% among 350,000; note: potency is the fitted concentration of half-maximal effect; % is set by controls: 0 for no effect and ±100 for the full control effect; nearly all actives have a fitted effect of over 75% in size
# Target sequence (Q96KQ7 913-1193 limits assumed): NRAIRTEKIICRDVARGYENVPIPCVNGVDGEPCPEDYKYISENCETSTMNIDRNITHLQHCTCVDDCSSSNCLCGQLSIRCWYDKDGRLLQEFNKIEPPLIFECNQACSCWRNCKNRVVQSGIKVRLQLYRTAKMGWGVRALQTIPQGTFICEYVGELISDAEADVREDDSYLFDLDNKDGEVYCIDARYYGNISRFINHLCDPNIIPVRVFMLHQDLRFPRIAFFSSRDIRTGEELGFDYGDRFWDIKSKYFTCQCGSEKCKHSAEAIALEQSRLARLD
#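 Step 1: enzyme (final 20 nM) with compound, 15 min RT. Step 2: substrate peptide 500 nM and SAM 20 uM, 2 h RT. Step 3: anti-H3K9me1 antibody and AlphaScreen beads, 10 min, then plate read.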
# HP1b binding inh: HP1-beta chromodomain-methylated histone interaction inhibition | P83916 | AlphaScreen HP1-beta / biotin-H3K9me3 peptide binding | Potency, µM (doses to about 114 µM), for inactives: at the top dose activity change, negative = inhibition, most hits filed as inhibitors | hit rate 0.56% among 390,000 | AID 540317; note: potency is the fitted concentration of half-maximal effect; nearly all actives have a fitted effect of over 70% in size
# Target sequence (P83916 whole entry, looked up): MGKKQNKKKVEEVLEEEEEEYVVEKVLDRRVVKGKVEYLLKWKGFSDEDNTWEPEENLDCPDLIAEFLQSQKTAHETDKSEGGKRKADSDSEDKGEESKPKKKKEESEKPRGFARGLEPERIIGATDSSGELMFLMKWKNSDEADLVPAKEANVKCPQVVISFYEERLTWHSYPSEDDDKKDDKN
#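 HP1-beta protein (50 nM final) preincubated 30 min at room temperature with biotinylated H3(1-18)K9me3 peptide (50 nM) in PBS pH 7.4, 0.01% Tween-20, then compound added for 30 min. AlphaScreen streptavidin donor/nickel chelate acceptor beads (10 ug/mL final), 30 min dark, luminescence read.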
# JMJD2A Tudor: JMJD2A Tudor domain (human) inhibition | O75164 | AlphaScreen JMJD2A-Tudor / H3K4me3 peptide binding | Potency, µM (highest dose often 114 µM), without a hit: top-dose activity change, negative = inhibition, usual class: inhibitors | hit rate 4.4% among 390,000 | AID 504339; note: potency is the fitted concentration of half-maximal effect; % is set by controls: 0 for no effect and ±100 for the full control effect; nearly all actives have a fitted effect of over 50% in size
# BAZ2B inh: inhibitors of human BAZ2B bromodomain; Q9UIF8; AlphaScreen BAZ2B-H3K14Ac peptide displacement; Potency, µM (top dose mostly 114 µM), inactives show at the top dose activity change, negative = inhibition, actives largely listed as inhibitors; hit rate 4.4% among 360,000; note: potency is the fitted concentration of half-maximal effect; % is set by controls: 0 for no effect and ±100 for the full control effect; nearly all actives have a fitted effect of over 60% in size
#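 BAZ2B 50 nM plus b-H3(5-23)K14Ac 50 nM, PBS pH 7.4/0.01% Tween-20, 30 min RT; compound added (max 110 uM), 30 min RT; streptavidin donor/Ni-chelate acceptor beads 10 ug/mL final, 20 min dark; AlphaScreen read.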
# * hit, by the source's call; ? = inconclusive; / = not tested or not shown; [ ] = remark or other dose. The list is not random: actives were taken first. Their share in the collection is about 12%. Unless noted, calls come from the whole dose curve; as a rule, active = well fitted curve in the direction sought with a large enough effect; inconclusive = small, poorly fitted or top-dose-only effect, or another doubt; inactive = no such curve, though single readings can be large; an effect the other way counts as inactive or inconclusive.
SMILES,PI5P4Ka inh,PLK1 PBD block,G9a inh,HP1b binding inh,JMJD2A Tudor,BAZ2B inh
COC(=O)c1ccc(-c2ccc(/C=N/NC(=O)Cc3nnc(N)s3)o2)cc1,-56*,-14%,?,20%,-26%,-23%
NN1C(=O)/C(=C\c2ccco2)SC1=S,-15,0%,25µM*,-24%,?,45µM*
CC(C)N=C1NN=C(c2cccs2)CS1,-14,-18%,20µM*,-12%,-7%[57.1 µM],-14%
c1ccc(COc2ccc(OCCCN3CCCC3)cc2)cc1,8,-6%,6.3µM*,-9%,20µM*,50µM*
C=CCn1c(SCC(=O)O)nnc1-c1cccc(Cl)c1,-3,-6%,2%[12.7 µM],55%,4%,2%
CCOC(=O)c1ccc(N=C2NC(=O)CS2)cc1,8,-5%,20%[59 µM],26%,-18%,0%
CCC(C)C(NC(=O)OC(C)(C)C)C(=O)NC1COC2CC(n3ccc(NC(C)=O)nc3=O)OC12 (stereo not drawn),/,/,/,25%,3%,/
COCCNC(=O)C(=O)Nc1cccc(Br)c1,/,-15%,20%[59 µM],17%,-4%,8%
COc1ccccc1-n1c(CNC(=O)c2ccco2)n[nH]c1=S,0,-8%,25µM*,42%,?,-2%
O=C(Nc1cccc(-c2cccc(Cl)c2)c1)C1CCN(Cc2ccccn2)CC1,0,-1%,45µM*,46%,-31%,6%
O=C(CSc1ncc(S(=O)(=O)c2ccc(Cl)cc2)c(=O)[nH]1)Nc1ccc2c(c1)OCCO2,/,/,-28%[59 µM],5%,-23%,-9%
COc1ccc(NC(=O)CCNC(=O)C2CCN(S(=O)(=O)c3ccc(OC)cc3)CC2)cc1,-5,-3%,4%,23%,-19%,-12%
CCOc1cnc(-c2c(-c3c(Cl)cccc3Cl)noc2C)o1,8,-17%,45µM*,45µM*,57%,45µM*
O=C1C2C3C=CC(CO)(O3)C2C(=O)N1c1ccc(-c2ccccc2)cc1 (stereo not drawn),/,/,1µM*,/,/,-27%
CC1=CC(C)(C)Nc2ccc(OC(=O)c3ccco3)cc21,/,-8%,?,-13%,?,50µM*
O=Cc1ccc(OC(=O)/C=C/c2ccccc2)cc1,-2,-13%,4%,17%,0%,6%
CCc1nc2ccc(C(=O)N(C)CCCN(C)C)cn2c1N(C)Cc1cc2ccccc2s1,-3,-4%,/,/,/,/
CCN(CC)c1ccc(/C=N/NC(=O)c2cc3ccccc3[nH]2)cc1,-4,5%,/,2%,-20%,?
CCCCNC(=O)c1c(N)[nH]c(C(=O)c2ccccc2)c1-c1ccccn1,1,1%,/,/,/,/
CN(C)CC(C)(C)CNS(=O)(=O)c1cccc(Cl)c1Cl,2,-10%,8.9µM*,26%,50µM*,11%
CN(CC(=O)Nc1ccc(F)c(F)c1F)C(=O)c1cc(-c2ccncc2)nc2ccccc12,-9,1%,56µM*,-4%,-28%,-7%
COc1ccc(C=C2C(=O)OC(C)(C)OC2=O)cc1OC,-13,13µM*,-9%[2.33 µM],63%,-1%,-4%
O=C(C1CC1)N1CCN(c2ccc(O)cc2)CC1,-15,-4%,25µM*,?,79µM*,-2%
COCCCNCCCCOc1ccc(Br)cc1Cl,1,-1%,?,-50%,22µM*,?
Nc1ccc(N2CCCCCC2)cc1,/,/,3.5µM*,/,/,32µM*
SMILES,PI5P4Ka inh,PLK1 PBD block,G9a inh,HP1b binding inh,JMJD2A Tudor,BAZ2B inh
Cc1cccc(S(=O)(=O)NC(=O)C2(C)CCN2C(=O)CC2CCCCC2)c1 (stereo not drawn),0,-4%,/,/,/,/
C=CCOc1ccc(Br)cc1/C=C1/SC(=Nc2ccc(C(=O)O)cc2)NC1=O,-72*,21µM*,20µM*,19%,?,45µM*
Cc1cc(OC(=O)c2ccc(S(=O)(=O)N3CCOCC3)cc2)c([N+](=O)[O-])c(=O)[nH]1,-12,-13%,56µM*,36%,-16%,?
Cc1ccc(-n2c(C)cc(C(=O)OCC(=O)N3CCOCC3)c2C)cc1,-2,4%,/,?,-21%,/
Fc1ccc(CN2CCSCC2)cc1Br,/,1%,8.9µM*,?,3.2µM*,50µM*
CCOC(=O)c1cccc(NS(=O)(=O)c2ccc(-c3coc(C)n3)cc2)c1,/,/,2%[59 µM],29%[57 µM],-10%,-1%
COc1ccc(C2/C=C\CN(C(=O)C3CCCCC3)C(Cc3ccccc3)C(=O)N2Cc2ccc(F)cc2)cc1 (stereo not drawn),/,/,/,-10%,-24%,/
COc1ccccc1CCN1COc2c(cc3c(C)c(C)c(=O)oc3c2C)C1,/,/,29%[59 µM],78%,-17%,9%
Cn1ccnc1Sc1ccc(C(N)=O)cc1[N+](=O)[O-],-6,2%,-7%,16%,-2%,0%
COCCn1c(SCC(=O)c2ccc3c(c2)OCCO3)nnc1C(C)C,-8,0%,18µM*,-8%,79µM*,0%
CN1CCN(c2nc(-c3cccnc3)nc3ccccc23)CC1,/,1%,-13%[59 µM],8%,-3%,/
O=C(N/N=C/c1ccoc1)c1ccc(Br)cc1,-10,-22%,53%,15%,-30%,?
CCC(C)NC(=O)c1ccc2nc(-c3ccco3)c(-c3ccco3)nc2c1 (stereo not drawn),/,/,/,-24%[57 µM],-34%[57.1 µM],/
C=CCn1c(-c2oc3nc(-c4ccccc4)cc(-c4ccccc4)c3c2N)n[nH]c1=S,?,10%,32µM*,?,?,-32%
CCCCN1CC(O)C(O)C(O)C1CO (stereo not drawn),/,/,-2%[12.7 µM],/,/,/
CC(NC(=O)c1cc([N+](=O)[O-])cc([N+](=O)[O-])c1)c1ccc(-n2ccnc2)cc1 (stereo not drawn),4,-4%,?,6%,-33%,?
Cc1ccsc1/C=N/N1CCN(c2ccccn2)CC1,3,-16%,50µM*,-35%,63µM*,40µM*
COCCCN1C(=O)C(=O)/C(=C(/O)c2ccc(OC(C)C)cc2)C1c1ccncc1 (stereo not drawn),/,-6%,45µM*,29%,-21%,?
COCCNC(=O)CSCc1nc(-c2ccc(SC)cc2)oc1C,/,-6%,42%[59 µM],31%,-15%,-31%
COc1ccc(/C=N/NC(=O)CN2CCCc3ccccc32)c(OC)c1,3,-10%,?,?,50µM*,50µM*
O=C(NCCCN1CCN(c2cccc(Cl)c2)CC1)c1sc2ncccc2c1-n1cccc1,/,/,-45%[59 µM],-21%[57 µM],32µM*,35µM*
COc1cc(CNc2ccc3[nH]c(=O)[nH]c3c2)ccc1OCc1ccc(F)cc1,-4,7%,?,22%,-6%,-26%
